# Source: PubChem BioAssay (EPA / NIEHS)
# Results filed as inconclusive are left out. Calls of active or inactive are those of the source. How the source made its calls, unless noted: active means hit-call score of the fitted dose curve at least 0.9, where 1 is the maximum; inactive means score below 0.9.
# What was measured:
# [1] = read-out: Monocyte Chemoattractant Protein-1 (MCP1), CCL2 (gene 6347); experiment: BSK_SAg_MCP1: BioMAP Diversity Plus: SAg Assay for Monocyte Chemoattractant Protein-1 (MCP1) Biomarker Activity (AID 2283090); details: primary human HUVEC with PBMC; actives raise or lower the signal
# How it was run: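 MCP-1 levels in the endothelial–PBMC SAg co-culture were quantified by ELISA at 24 h post-dosing; both increases and decreases versus DMSO scored. Cytotoxicity monitored by SRB total protein in parallel cultures.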
# [2] = read-out: E-selectin (Homo sapiens) (UniProt P16581); experiment: BSK_SAg_Eselectin: BioMAP Diversity Plus: SAg Assay for Eselectin Biomarker Activity (AID 2283091); details: primary human HUVEC with PBMC; actives raise or lower the signal
# How it was run: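 Cell-surface E-selectin is read by ELISA at 24 h in the SAg co-culture of HUVEC and PBMC. Curves are fitted in both directions relative to DMSO. Parallel SRB total-protein staining tracks overt toxicity.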
# [3] = read-out: Monokine induced gamma interferon (MIG), CXCL9 (gene 4283); experiment: BSK_SAg_MIG: BioMAP Diversity Plus: SAg Assay for Monokine induced gamma interferon (MIG) Biomarker Activity (AID 2283092); details: primary human HUVEC with PBMC; actives raise or lower the signal
# How it was run: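 ELISA readout of MIG/CXCL9; primary human umbilical vein endothelial cells co-cultured with peripheral blood mononuclear cells; 24 h post-dose; gain/loss fit vs DMSO baseline.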
# [4] = BSK_SAg_PBMCCytotoxicity: PBMC Cytotoxicity Assessment in the BioMAP Diversity Plus: SAg Assay (AID 2283093); details: primary human HUVEC with PBMC;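 further: PBMC viability measured as Alamar Blue reduction fluorescence at 546/580 nm; fitted both ways against DMSO so a hit may be loss or gain of signal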;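 on AC50: PBMC superantigen activated with SEB plus TSST-1 one hour after compound addition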
# How it was run: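 Compound added to 75,000 PBMC/well for 1 h; SEB and TSST-1 then added at 20 ng/mL final each; 90 h incubation; Alamar Blue 6 h; read 546/580 nm ex/em. Activity fitted bidirectionally relative to DMSO baseline.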
# [5] = read-out: Interleukin-8 (IL8), CXCL8 (gene 3576); experiment: BSK_SAg_IL8: BioMAP Diversity Plus: SAg Assay for Interleukin-8 (IL8) Biomarker Activity (AID 2283094); details: primary human HUVEC with PBMC; actives raise or lower the signal
# How it was run: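 Human umbilical vein endothelial cells co-cultured with PBMC, stimulated with superantigen; IL-8 measured by ELISA 24 h after chemical dosing. Bidirectional fitting versus DMSO; SRB staining in parallel cultures tracks cytotoxicity.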
# [6] = BSK_SAg_Proliferation: Cell Proliferation Assessment in the BioMAP Diversity Plus: SAg Assay (AID 2283095); details: primary human HUVEC with PBMC
# How it was run: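 Human umbilical vein endothelial cells co-cultured with PBMC; sulforhodamine B total-protein staining (0.1% SRB after 10% TCA fixation, absorbance 560 nm) at 96 h in sub-confluent culture. Fitted bidirectionally against DMSO.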
# [7] = BSK_SAg_SRB: Viability Assessment in the BioMAP Diversity Plus: SAg Assay (AID 2283096); details: primary human HUVEC with PBMC;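 further: cells read one day after compound addition; hits may be either gain or loss of signal compared with DMSO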
# How it was run: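 Total protein by sulforhodamine B staining, 24 h after dosing, in HUVEC–PBMC co-culture; DMSO-referenced bidirectional fitting.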
# [8] = molecular target: human CYP2D6, CYP2D6 (gene 1565) (UniProt P10635); experiment: NVS_ADME_hCYP2D6: NovaScreen (NVS) CYP450-related Enzyme Activity (ADME) Assay for human CYP2D6 (AID 2283107; active means hit-call score of the fitted dose curve at least 0.9, where 1 is the maximum)
# Sequence of human CYP2D6, CYP2D6 (gene 1565) (P10635 whole entry, looked up): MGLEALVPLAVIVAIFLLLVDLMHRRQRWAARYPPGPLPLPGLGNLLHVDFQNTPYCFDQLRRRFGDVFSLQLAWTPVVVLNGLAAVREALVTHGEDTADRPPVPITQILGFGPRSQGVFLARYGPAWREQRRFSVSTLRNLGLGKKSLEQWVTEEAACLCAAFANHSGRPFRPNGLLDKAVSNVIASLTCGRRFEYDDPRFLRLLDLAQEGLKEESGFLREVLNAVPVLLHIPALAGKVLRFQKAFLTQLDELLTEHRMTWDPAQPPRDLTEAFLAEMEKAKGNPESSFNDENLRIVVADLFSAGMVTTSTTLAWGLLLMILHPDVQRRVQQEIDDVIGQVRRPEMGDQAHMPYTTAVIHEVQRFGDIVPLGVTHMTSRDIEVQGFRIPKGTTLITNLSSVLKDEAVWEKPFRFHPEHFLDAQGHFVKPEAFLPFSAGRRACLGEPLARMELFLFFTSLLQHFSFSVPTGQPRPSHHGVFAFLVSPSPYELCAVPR
# How it was run: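 Fluorescence readout of recombinant CYP2D6 (insect-cell derived) activity after 1 h incubation with test chemical. Acetonitrile served as baseline, loss-of-signal direction. Single-concentration duplicate screening at 10 uM preceded concentration-response retesting.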
# [9] = molecular target: human CYP2B6, CYP2B6 (gene 1555) (UniProt P20813); experiment: NVS_ADME_hCYP2B6: NovaScreen (NVS) CYP450-related Enzyme Activity (ADME) Assay for human CYP2B6 (AID 2283101; active means hit-call score of the fitted dose curve at least 0.9, where 1 is the maximum)
# Sequence of human CYP2B6, CYP2B6 (gene 1555) (P20813 whole entry, looked up): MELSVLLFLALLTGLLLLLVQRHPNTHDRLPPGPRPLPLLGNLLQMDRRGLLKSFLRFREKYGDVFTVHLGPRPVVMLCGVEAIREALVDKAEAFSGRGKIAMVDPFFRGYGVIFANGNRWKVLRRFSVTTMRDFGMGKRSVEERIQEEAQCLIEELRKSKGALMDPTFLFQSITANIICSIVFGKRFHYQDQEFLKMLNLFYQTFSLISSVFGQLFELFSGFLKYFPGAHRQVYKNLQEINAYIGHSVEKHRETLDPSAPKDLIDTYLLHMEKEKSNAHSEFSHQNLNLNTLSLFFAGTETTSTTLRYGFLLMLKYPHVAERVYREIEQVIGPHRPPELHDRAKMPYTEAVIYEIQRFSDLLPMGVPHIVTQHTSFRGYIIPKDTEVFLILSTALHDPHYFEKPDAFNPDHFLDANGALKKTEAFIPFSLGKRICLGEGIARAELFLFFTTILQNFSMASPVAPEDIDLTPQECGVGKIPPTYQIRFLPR
# How it was run: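 Fluorescence-based enzyme activity of recombinant human CYP2B6, measured 1 h post-dose against acetonitrile vehicle baseline. Screened at a single concentration of 10 uM in duplicate before concentration-response follow-up.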
# [10] = molecular target: human CYP1A2, CYP1A2 (gene 1544) (UniProt P05177); experiment: NVS_ADME_hCYP1A2: NovaScreen (NVS) CYP450-related Enzyme Activity (ADME) Assay for human CYP1A2 (AID 2283102; active means hit-call score of the fitted dose curve at least 0.9, where 1 is the maximum;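 further: potency for inhibition since loss of fluorescence marks reduced CYP1A2 activity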)
# Sequence of human CYP1A2, CYP1A2 (gene 1544) (P05177 whole entry, looked up): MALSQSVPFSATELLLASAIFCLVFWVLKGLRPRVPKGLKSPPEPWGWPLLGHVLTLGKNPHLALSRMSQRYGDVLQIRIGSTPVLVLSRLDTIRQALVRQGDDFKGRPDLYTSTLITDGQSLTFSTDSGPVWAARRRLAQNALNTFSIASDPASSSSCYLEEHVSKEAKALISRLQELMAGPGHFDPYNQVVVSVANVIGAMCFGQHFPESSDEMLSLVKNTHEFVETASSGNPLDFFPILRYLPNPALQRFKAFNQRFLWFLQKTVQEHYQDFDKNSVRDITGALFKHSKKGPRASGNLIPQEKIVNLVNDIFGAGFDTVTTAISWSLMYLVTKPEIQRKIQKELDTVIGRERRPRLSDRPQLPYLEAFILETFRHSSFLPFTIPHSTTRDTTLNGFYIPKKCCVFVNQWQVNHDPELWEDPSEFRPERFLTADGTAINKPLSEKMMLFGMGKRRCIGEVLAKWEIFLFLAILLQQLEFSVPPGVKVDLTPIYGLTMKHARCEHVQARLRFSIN
# How it was run: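 Enzyme activity of insect-cell-expressed human CYP1A2 measured by fluorescence 0.5 h after compound addition, relative to acetonitrile. Compounds first tested in duplicate at 10 uM, actives followed up in concentration series.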
# [11] = molecular target: Cytochrome P450 2C19 (Homo sapiens) (UniProt P33261); experiment: NVS_ADME_hCYP2C19: NovaScreen (NVS) CYP450-related Enzyme Activity (ADME) Assay for human CYP2C19 (AID 2283113; active means hit-call score of the fitted dose curve at least 0.9, where 1 is the maximum;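 on AC50: potency for inhibition seen as loss of fluorescent signal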)
# How it was run: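 Compounds first screened in duplicate at 10 uM, then confirmed in concentration series. Insect-cell-expressed human CYP2C19 turned over a fluorogenic substrate, and fluorescence was read after 1 h. Inhibition taken as signal loss relative to acetonitrile.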
# [12] = molecular target: human CYP2C9, CYP2C9 (gene 1559) (UniProt P11712); experiment: NVS_ADME_hCYP2C9: NovaScreen (NVS) CYP450-related Enzyme Activity (ADME) Assay for human CYP2C9 (AID 2283108; active means hit-call score of the fitted dose curve at least 0.9, where 1 is the maximum)
# Sequence of human CYP2C9, CYP2C9 (gene 1559) (P11712 whole entry, looked up): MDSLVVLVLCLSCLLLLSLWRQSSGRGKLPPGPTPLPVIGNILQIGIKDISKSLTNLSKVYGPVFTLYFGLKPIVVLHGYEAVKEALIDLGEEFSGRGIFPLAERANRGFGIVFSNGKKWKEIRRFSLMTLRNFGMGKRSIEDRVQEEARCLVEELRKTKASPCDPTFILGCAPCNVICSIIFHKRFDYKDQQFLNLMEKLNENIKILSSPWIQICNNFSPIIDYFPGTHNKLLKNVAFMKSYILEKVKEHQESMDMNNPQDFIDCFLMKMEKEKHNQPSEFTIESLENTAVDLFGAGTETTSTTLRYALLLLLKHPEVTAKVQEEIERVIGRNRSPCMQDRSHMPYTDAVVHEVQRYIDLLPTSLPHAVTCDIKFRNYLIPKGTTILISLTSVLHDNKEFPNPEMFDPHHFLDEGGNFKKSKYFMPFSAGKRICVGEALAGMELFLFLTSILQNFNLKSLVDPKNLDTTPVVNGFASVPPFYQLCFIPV
# How it was run: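 Fluorescence readout of CYP2C9 activity (SF9-expressed human enzyme) at 0.75 h. The primary screen used 10 uM in duplicate, with concentration-response follow-up for actives; acetonitrile was the negative control.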
# [13] = molecular target: rat CYP2A1, Cyp2a1 (gene 24894) (UniProt P11711); experiment: NVS_ADME_rCYP2A1: NovaScreen (NVS) CYP450-related Enzyme Activity (ADME) Assay for rat CYP2A1 (AID 2283114)
# Sequence of rat CYP2A1, Cyp2a1 (gene 24894) (P11711 whole entry, looked up): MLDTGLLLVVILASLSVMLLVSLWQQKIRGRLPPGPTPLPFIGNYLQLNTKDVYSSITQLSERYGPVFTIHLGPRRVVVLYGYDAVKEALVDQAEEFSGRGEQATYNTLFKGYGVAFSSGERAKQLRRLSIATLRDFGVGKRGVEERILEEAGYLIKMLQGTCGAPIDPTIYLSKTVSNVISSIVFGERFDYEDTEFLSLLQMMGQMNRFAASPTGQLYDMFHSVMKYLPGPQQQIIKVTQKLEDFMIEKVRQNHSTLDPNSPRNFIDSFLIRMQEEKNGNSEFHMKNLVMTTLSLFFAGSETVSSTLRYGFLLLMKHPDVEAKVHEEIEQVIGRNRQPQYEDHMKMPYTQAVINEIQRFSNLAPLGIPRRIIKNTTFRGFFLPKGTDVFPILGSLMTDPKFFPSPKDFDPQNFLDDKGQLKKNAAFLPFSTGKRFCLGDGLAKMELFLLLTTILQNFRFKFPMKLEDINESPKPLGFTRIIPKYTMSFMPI
# How it was run: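 Recombinant rat CYP2A1, cell-free, fluorogenic substrate turnover read by fluorescence intensity 0.75 h after dosing. Primary screen at 10 uM in duplicate; actives rerun as concentration-response up to 20 uM; loss of signal versus acetonitrile control.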
# [14] = molecular target: human CYP1A1, CYP1A1 (gene 1543) (UniProt P04798); experiment: NVS_ADME_hCYP1A1: NovaScreen (NVS) CYP450-related Enzyme Activity (ADME) Assay for human CYP1A1 (AID 2283100; active means hit-call score of the fitted dose curve at least 0.9, where 1 is the maximum)
# Sequence of human CYP1A1, CYP1A1 (gene 1543) (P04798 whole entry, looked up): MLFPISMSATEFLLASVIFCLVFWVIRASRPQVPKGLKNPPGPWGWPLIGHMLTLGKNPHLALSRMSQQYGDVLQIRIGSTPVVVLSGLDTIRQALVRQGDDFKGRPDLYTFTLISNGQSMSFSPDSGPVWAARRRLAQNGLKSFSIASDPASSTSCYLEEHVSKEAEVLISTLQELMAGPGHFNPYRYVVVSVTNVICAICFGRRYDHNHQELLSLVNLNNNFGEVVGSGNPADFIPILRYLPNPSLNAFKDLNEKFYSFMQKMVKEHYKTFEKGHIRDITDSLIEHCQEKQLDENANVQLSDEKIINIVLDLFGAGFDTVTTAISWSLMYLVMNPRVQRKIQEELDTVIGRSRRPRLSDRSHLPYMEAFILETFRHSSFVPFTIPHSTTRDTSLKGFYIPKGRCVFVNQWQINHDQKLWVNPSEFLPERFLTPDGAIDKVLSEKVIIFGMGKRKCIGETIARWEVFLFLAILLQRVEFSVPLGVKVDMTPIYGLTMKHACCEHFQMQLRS
# How it was run: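 Chemicals were first tested in duplicate at 10 uM, and those passing a 30% inhibition threshold were rerun as concentration series topping at 20 uM. Fluorescence read-out of recombinant enzyme turnover after 1 h, relative to acetonitrile.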
# [15] = molecular target: human CYP2J2, CYP2J2 (gene 1573) (UniProt P51589); experiment: NVS_ADME_hCYP2J2: NovaScreen (NVS) CYP450-related Enzyme Activity (ADME) Assay for human CYP2J2 (AID 2283106; active means hit-call score of the fitted dose curve at least 0.9, where 1 is the maximum)
# Sequence of human CYP2J2, CYP2J2 (gene 1573) (P51589 whole entry, looked up): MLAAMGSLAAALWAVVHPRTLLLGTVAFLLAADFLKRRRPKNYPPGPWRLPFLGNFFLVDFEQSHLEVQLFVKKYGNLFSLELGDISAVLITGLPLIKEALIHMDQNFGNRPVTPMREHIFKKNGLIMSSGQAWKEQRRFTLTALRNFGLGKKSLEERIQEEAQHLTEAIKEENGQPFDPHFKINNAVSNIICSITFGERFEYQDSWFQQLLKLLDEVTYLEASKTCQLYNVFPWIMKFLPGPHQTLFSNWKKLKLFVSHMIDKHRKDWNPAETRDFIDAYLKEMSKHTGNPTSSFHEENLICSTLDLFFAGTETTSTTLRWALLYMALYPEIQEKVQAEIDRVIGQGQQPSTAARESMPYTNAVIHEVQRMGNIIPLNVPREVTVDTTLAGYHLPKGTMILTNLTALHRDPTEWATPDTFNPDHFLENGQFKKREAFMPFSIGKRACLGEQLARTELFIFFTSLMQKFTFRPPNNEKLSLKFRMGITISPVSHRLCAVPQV
# How it was run: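 Cell-free assay of recombinant CYP2J2 with a fluorogenic substrate, read 1 h after dosing; loss of signal versus acetonitrile. Primary screen at 10 uM in duplicate, then concentration-response up to 20 uM for chemicals passing threshold (e.g., 30% inhibition).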
# [16] = molecular target: Cytochrome P450 3A4 (Homo sapiens) (UniProt P08684); experiment: NVS_ADME_hCYP3A4: NovaScreen (NVS) CYP450-related Enzyme Activity (ADME) Assay for human CYP3A4 (AID 2283110; active means hit-call score of the fitted dose curve at least 0.9, where 1 is the maximum)
# Sequence of Cytochrome P450 3A4 (Homo sapiens) (P08684 whole entry, looked up): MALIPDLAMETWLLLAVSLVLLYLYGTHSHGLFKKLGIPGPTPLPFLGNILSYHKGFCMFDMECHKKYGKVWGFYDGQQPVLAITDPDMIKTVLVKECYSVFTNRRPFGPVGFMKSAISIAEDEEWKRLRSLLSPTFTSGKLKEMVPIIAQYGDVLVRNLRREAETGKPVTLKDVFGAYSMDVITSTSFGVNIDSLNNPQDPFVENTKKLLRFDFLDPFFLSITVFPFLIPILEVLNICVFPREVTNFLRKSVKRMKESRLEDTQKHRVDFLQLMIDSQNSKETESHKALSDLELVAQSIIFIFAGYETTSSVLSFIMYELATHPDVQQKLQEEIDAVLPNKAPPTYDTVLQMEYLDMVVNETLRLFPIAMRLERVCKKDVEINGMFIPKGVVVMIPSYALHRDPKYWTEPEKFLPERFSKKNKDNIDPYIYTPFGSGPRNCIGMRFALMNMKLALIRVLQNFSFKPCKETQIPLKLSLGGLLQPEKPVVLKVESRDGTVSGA
# How it was run: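 Compounds were first screened in duplicate at 10 uM against recombinant CYP3A4 produced in insect cells, then actives were run in concentration series. Enzyme activity was measured by fluorescence after 0.33 hour, with acetonitrile as baseline.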
# Sequence of E-selectin (Homo sapiens) (P16581 whole entry, looked up): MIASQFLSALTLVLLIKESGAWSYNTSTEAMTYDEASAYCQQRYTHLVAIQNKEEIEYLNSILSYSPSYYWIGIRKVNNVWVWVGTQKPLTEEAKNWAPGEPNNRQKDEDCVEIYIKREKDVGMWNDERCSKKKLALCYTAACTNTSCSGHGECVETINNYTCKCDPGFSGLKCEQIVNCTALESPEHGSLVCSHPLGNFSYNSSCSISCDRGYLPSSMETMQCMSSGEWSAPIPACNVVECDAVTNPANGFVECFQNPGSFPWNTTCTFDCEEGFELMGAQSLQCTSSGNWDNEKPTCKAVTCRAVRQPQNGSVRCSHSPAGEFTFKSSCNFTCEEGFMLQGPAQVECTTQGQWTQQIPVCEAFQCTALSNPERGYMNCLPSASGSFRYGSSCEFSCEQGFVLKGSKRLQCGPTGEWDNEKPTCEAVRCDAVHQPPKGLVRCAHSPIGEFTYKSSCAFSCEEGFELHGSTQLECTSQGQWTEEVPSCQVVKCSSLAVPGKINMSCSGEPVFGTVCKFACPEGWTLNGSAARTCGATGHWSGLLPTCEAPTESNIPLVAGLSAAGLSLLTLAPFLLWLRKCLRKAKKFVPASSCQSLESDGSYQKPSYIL
smiles,measurement,setting,value
Cn1c(-c2ccccc2)cc(-c2ccccc2)[n+]1C,AC50,[1],5.52 µM (active)
same,AC50,[2],4.84 µM (active)
same,outcome,[3],inactive
same,AC50,[4],3.97 µM (active)
same,AC50,[5],4.04 µM (active)
same,AC50,[6],3.16 µM (active)
same,outcome,[7],inactive
same,AC50,[8],5.06 µM (active)
COC(=O)c1c(C(F)F)nc(C(F)(F)F)c(C2=NCCS2)c1CC(C)C,outcome,[1],inactive
same,AC50,[2],20 µM (active)
same,outcome,[3],inactive
same,AC50,[4],12.1 µM (active)
same,outcome,[5],inactive
same,AC50,[6],14.6 µM (active)
same,AC50,[7],32.5 µM (active)
same,AC50,[9],5.93 µM (active)
same,AC50,[10],0.561 µM (active)
same,AC50,[11],1.27 µM (active)
COC(=O)NC(=S)Nc1ccccc1NC(=S)NC(=O)OC,outcome,[1],inactive
same,AC50,[2],15.1 µM (active)
same,outcome,[3],inactive
same,AC50,[4],14 µM (active)
same,AC50,[5],25.1 µM (active)
same,AC50,[6],19.2 µM (active)
same,outcome,[7],inactive
same,AC50,[11],10 µM (active)
CCOP(=S)(OCC)Oc1nc(Cl)n(C(C)C)n1,outcome,[1],inactive
same,outcome,[2],inactive
same,outcome,[3],inactive
same,outcome,[4],inactive
same,outcome,[5],inactive
same,outcome,[6],inactive
same,outcome,[7],inactive
same,AC50,[9],1 µM (active)
same,AC50,[11],0.317 µM (active)
CC(C)Oc1cccc(NC(=O)c2ccccc2C(F)(F)F)c1,outcome,[1],inactive
same,outcome,[2],inactive
same,outcome,[3],inactive
same,outcome,[4],inactive
same,outcome,[5],inactive
same,outcome,[6],inactive
same,AC50,[7],15.1 µM (active)
same,AC50,[10],6.37 µM (active)
same,AC50,[12],3.19 µM (active)
same,AC50,[11],4.9 µM (active)
same,outcome,[13],inactive
CO/N=C(/C1=NOCCO1)c1ccccc1Oc1ncnc(Oc2ccccc2Cl)c1F,AC50,[1],27.2 µM (active)
same,AC50,[2],12.7 µM (active)
same,AC50,[3],34.7 µM (active)
same,AC50,[4],1.98 µM (active)
same,AC50,[5],11 µM (active)
same,AC50,[6],15.8 µM (active)
same,AC50,[7],18.3 µM (active)
same,AC50,[11],1.41 µM (active)
same,AC50,[13],1.57 µM (active)
CS(=O)(=O)c1cc(C(F)(F)F)ccc1C(=O)c1cnoc1C1CC1,outcome,[1],inactive
same,outcome,[2],inactive
same,outcome,[3],inactive
same,outcome,[4],inactive
same,outcome,[5],inactive
same,outcome,[6],inactive
same,outcome,[7],inactive
same,outcome,[8],inactive
CC1(C)C(C(=O)OC(C#N)c2cccc(Oc3ccccc3)c2)C1(C)C (stereo not given),outcome,[1],inactive
same,AC50,[2],13.1 µM (active)
same,outcome,[3],inactive
same,outcome,[4],inactive
same,AC50,[5],26.8 µM (active)
same,AC50,[6],15.3 µM (active)
same,AC50,[7],7.56 µM (active)
same,outcome,[12],inactive
same,AC50,[11],13.8 µM (active)
Cc1c(COC(=O)[C@@H]2[C@H](/C=C(\Cl)C(F)(F)F)C2(C)C)cccc1-c1ccccc1,outcome,[1],inactive
same,AC50,[2],10.3 µM (active)
same,outcome,[3],inactive
same,outcome,[4],inactive
same,AC50,[5],9.35 µM (active)
same,AC50,[6],14.1 µM (active)
same,AC50,[7],9.26 µM (active)
same,AC50,[11],12.9 µM (active)
CSC(=O)c1c(C(F)F)nc(C(F)(F)F)c(C(=O)SC)c1CC(C)C,AC50,[1],13.9 µM (active)
same,AC50,[2],13.1 µM (active)
same,outcome,[3],inactive
same,AC50,[4],27.6 µM (active)
same,AC50,[5],12.7 µM (active)
same,AC50,[6],28.6 µM (active)
same,AC50,[7],14.6 µM (active)
same,AC50,[10],3.3 µM (active)
same,AC50,[8],6.58 µM (active)
same,AC50,[11],7.01 µM (active)
CCCCC(C#N)(Cn1cncn1)c1ccc(Cl)cc1 (stereo not given),outcome,[1],inactive
same,outcome,[2],inactive
same,outcome,[3],inactive
same,outcome,[4],inactive
same,outcome,[5],inactive
same,outcome,[6],inactive
same,outcome,[7],inactive
same,AC50,[14],10.4 µM (active)
same,AC50,[9],6.49 µM (active)
same,outcome,[15],inactive
same,outcome,[8],inactive
same,AC50,[12],8.72 µM (active)
same,AC50,[11],0.634 µM (active)
same,AC50,[13],0.563 µM (active)
CC1(C)CCC(=Cc2ccc(Cl)cc2)C1(O)Cn1cncn1 (stereo not given),outcome,[1],inactive
same,outcome,[2],inactive
same,outcome,[3],inactive
same,outcome,[4],inactive
same,outcome,[5],inactive
same,outcome,[6],inactive
same,outcome,[7],inactive
same,AC50,[14],0.908 µM (active)
same,AC50,[12],0.289 µM (active)
same,AC50,[11],0.252 µM (active)
same,AC50,[13],1.11 µM (active)
O=C(Nc1ccccc1-c1ccc(Cl)cc1)c1cccnc1Cl,outcome,[1],inactive
same,outcome,[2],inactive
same,outcome,[3],inactive
same,outcome,[4],inactive
same,outcome,[5],inactive
same,outcome,[6],inactive
same,outcome,[7],inactive
same,AC50,[11],0.661 µM (active)
CCCCOCN(C(=O)CCl)c1c(CC)cccc1CC,AC50,[1],28.5 µM (active)
same,AC50,[2],18.9 µM (active)
same,AC50,[3],33.9 µM (active)
same,AC50,[4],33.2 µM (active)
same,AC50,[5],31 µM (active)
same,AC50,[6],22.2 µM (active)
same,AC50,[7],28.6 µM (active)
same,AC50,[9],8.94 µM (active)
same,AC50,[12],5.52 µM (active)
same,AC50,[16],9.74 µM (active)
same,AC50,[11],1.28 µM (active)
COc1ccc(-c2ccccc2)cc1NNC(=O)OC(C)C,outcome,[1],inactive
same,outcome,[2],inactive
same,outcome,[3],inactive
same,outcome,[4],inactive
same,outcome,[5],inactive
same,outcome,[6],inactive
same,outcome,[7],inactive
same,AC50,[14],0.597 µM (active)
same,AC50,[10],0.956 µM (active)
same,AC50,[15],0.407 µM (active)
same,outcome,[8],inactive
same,AC50,[12],1.07 µM (active)
same,AC50,[11],0.447 µM (active)
CCC(C)n1c(=O)[nH]c(C)c(Br)c1=O (stereo not given),outcome,[1],inactive
same,outcome,[2],inactive
same,outcome,[3],inactive
same,outcome,[4],inactive
same,outcome,[5],inactive
same,outcome,[6],inactive
same,outcome,[7],inactive
same,outcome,[11],inactive
